Positions count from the first letter of the chain named. The full ranking holds about 9,900 sequences; the median of “r (bound/input frequency ratio)” is about 0.7, and the highest 2% start at about 6.5. The full list was thinned out, with the highest values kept by preference.
B1: ENSMUSG00000004113.301|Cacna1b (ssRNA)
RNA: GGGAGUUCUACAGUCCGACGAUCGCUUCGAUAUCCGCAUGCUAAGGCACUCCUUGGUGUGGUCUCUCUGUUUUGAAACUUCUGAUGACUUCUUGGUGGCUUGUUGUCUUCUACCCCAUGUUUCUCACAGGAUCUGUGUGUGUGUGUGUGUGUGUGUGUGUGUGUGUGUGUGUGUGUGUUAGCAUGUGUGUAUUAGCGUGUGUGAGUGUGUGAGCAUGCACGAGUCAUAGGAGAUGCAGGUGUAUGUGUGUGGUGUGCAUAUGUGUAUGUGUGUGUGUGUGUGUGUGUGUGUAGGUGUGUUCAGCUCUUGCGGUCGCACUAGUGUGGAAUUCUCGGGUGUCAAGG
B2: ENSMUSG00000090935.77|Synj2bp|54:58 (ssRNA)
RNA: GGGAGUUCUACAGUCCGACGAUCGCUUCGAUAUCCGCAUGCUACUUUGUCAGCAUAGGCAGGAGUCCUUUAGGAUUUCUGCCUAUCAGUAAAAGAACAUACUAACCCAAGUUCUACCUUCAGUGGAUUAAAGUUUCAUUAAGUGAAAAUGGAAAGAAAGUAGAAUUACUUGGUAAGAGGCCAAAUGAGGAUACAGAGGCUGAAGAAGAUUGAAAGGAGCUAGUGUAAACAAACAAACAAACAAACAAACAAAAAACCAAACCCCAAAACAAAAACAAAAACAAAACAAAAUUGGAGAAAGCAGCUCUUGCGGUCGCACUAGUGUGGAAUUCUCGGGUGUCAAGG
B3: ENSMUSG00000090935.14|Synj2bp|150:154 (ssRNA)
RNA: GGGAGUUCUACAGUCCGACGAUCGCUUCGAUAUCCGCAUGCUAGAGAGCAGUCAGAUAUGAACGGACGGGUGGAUUAUUUAGUCACGGAGGAAGAGAUCAACCUGACGAGAGGACCUUCGGGUAAAUGGCCAAGAUCUGAAGAACCUGCUGCACCAAGAUGCUGUAGACCUCUUCCGUAAUGCGGGAUGUGCACACACCCUGAGAGUACAGCACAGGUUACCAGUGCAGAAUGGACCUAUAGUACAUCGAGGUGAAGGAGAGCCAAGUGGAGUUCCUGUAGCUAUGGUGCUGCUACCAGUGUUCUCUUGCGGUCGCACUAGUGUGGAAUUCUCGGGUGUCAAGG
B4: ENSMUSG00000090935.23|Synj2bp (ssRNA)
RNA: GGGAGUUCUACAGUCCGACGAUCGCUUCGAUAUCCGCAUGCUAUCAACCUGACGAGAGGACCUUCGGGUAAAUGGCCAAGAUCUGAAGAACCUGCUGCACCAAGAUGCUGUAGACCUCUUCCGUAAUGCGGGAUGUGCUGUGUCCCUGAGAGUACAGCACAGGUUACCAGUGCAGAAUGGACCUAUAGUACAUCGAGGUGAAGGAGAGCCAAGUGGAGUUCCUGUAGCUAUGGUGCUGCUACCAGUGUUUGCCCUCACCAUGGUAGCAGUUUGGGCCUUCGUGAGAUACCGAAAGCAGCUUUGCUCUUGCGGUCGCACUAGUGUGGAAUUCUCGGGUGUCAAGG
B5: ENSMUSG00000031028.306|Tub|133:137 (ssRNA)
RNA: GGGAGUUCUACAGUCCGACGAUCGCUUCGAUAUCCGCAUGCUAAUUGCCAUCAGAGAACCCUCAGCGAGGUAGCCUUUGUUUACAGUCUAGUUUCUAGAGGGCAGUAGGACUUCCAUGCUGGGGCUGGCCUAUCUCCUGAUGAAAGAUUACAGUGCCAUCUCCUUCCCAUAGUUCACACACUGCCCUCCCUCCCUGACUUUAUAGGGAGAAAUCUCCUGACAUUAGAGGUGAUAGAAACCAGAGCUUUAGUCUAGUCAGGCUGUUUCUCUGGGUUGACAAGUUUAAGGUUGAACAGGCUGAUUCUCUUGCGGUCGCACUAGUGUGGAAUUCUCGGGUGUCAAGG
B6: ENSMUSG00000004113.120|Cacna1b (ssRNA)
RNA: GGGAGUUCUACAGUCCGACGAUCGCUUCGAUAUCCGCAUGCUAGGGACUUUCUGAGCCUCGUGGAGAGUGUGGUUUGUCCAAAUGUGUGGCAUGGGAGAUAGGGUACCCCUGAAAGCAAGGAAAGGAGCCCAGCUGUGGCCUGGUAGCACCUGCCGGCACCAGUGAUCUCACGUCUCUUGUGGUCUUGGAGUCAAAUAGCACAUGUAUGUAGAGAUGCGCUCAAGGGCCUGCCUUUCACCUACACUGUCACCAUAACAGGGACCAAAUCUGGAGGAUGUCCUUGCUGUUGAUUCUGGUUUUCACUCUUGCGGUCGCACUAGUGUGGAAUUCUCGGGUGUCAAGG
B7: ENSMUSG00000061578.1213|Ksr2|85:89 (ssRNA)
RNA: GGGAGUUCUACAGUCCGACGAUCGCUUCGAUAUCCGCAUGCUAUCUCACACCCCUGUCCCCGUCCCCUCCACCCCCCGGCAGCAUGCUUCACUCUAUGAAUGAGCCGCUGGGAUAUUGACAUGGAGAACACAUGAUGGAAAAAGCCUCCACACCCAACAUAACUCUCCAGAGAGAUAUUGAAAGUGAUGGGCAGAGAGUCUGACAAUGACCCAGGGGUCAUUGUGAGUCCUAGGCUGAAUCUGUAAUGGGGUCCAAAGUGCAGGAGAGACUGCAUUCACCUUGUUGGUGGGGUGGGGCUUCUUCUCUUGCGGUCGCACUAGUGUGGAAUUCUCGGGUGUCAAGG
B8: ENSMUSG00000061578.1431|Ksr2|157:161;252:256 (ssRNA)
RNA: GGGAGUUCUACAGUCCGACGAUCGCUUCGAUAUCCGCAUGCUACUCUCUGUCUCUCUCACUCAUUGCCAACAUGUUGCUGGGAAAGAAUAUUUGAUUUAGAUGCCAAUCAGGAAGGCAAGUAGGAUGGAUGGAUGAGUGAGUGGAUAGGUAGGUAUAUAAAUGGAUGGAUGGGUGAUGGAUGGGUAAAUGAAUGGAUAGCAUACUGAAUGAAUGGAUGAUGGAUGAAUGGAUGGGUAGGUGGGUAGAUAGGUAUAUGAAUGAAUGGAUGAAUGGAUGGGUGAAUGGAUGGAUAGCAUACUGAACUCUUGCGGUCGCACUAGUGUGGAAUUCUCGGGUGUCAAGG
B9: ENSMUSG00000061578.1430|Ksr2 (ssRNA)
RNA: GGGAGUUCUACAGUCCGACGAUCGCUUCGAUAUCCGCAUGCUAGUCUUGCUCUCUGUCUCUCUCACUCAUUGCCAACAUGUUGCUGGGAAAGAAUAUUUGAUUUAGAUGCCAAUCAGGAAGGCAAGUAGGAUGGAUGGAUGAGUGAGUGGAUAGGUAGGUAUAUAAAUGGAUGGAUGGGUGAUGGAUGGGUAAAUGAAUGGAUAGGUAUGUGAAUGAAUGGAUGAUGGAUGAAUGGAUGGGUAGGUGGGUAGAUAGGUAUAUGAAUGAAUGGAUGAAUGGAUGGGUGAAUGGAUGGAUAGGUACUCUUGCGGUCGCACUAGUGUGGAAUUCUCGGGUGUCAAGG
B10: ENSMUSG00000061578.1433|Ksr2 (ssRNA)
RNA: GGGAGUUCUACAGUCCGACGAUCGCUUCGAUAUCCGCAUGCUACUCACUCAUUGCCAACAUGUUGCUGGGAAAGAAUAUUUGAUUUAGAUGCCAAUCAGGAAGGCAAGUAGGAUGGAUGGAUGAGUGAGUGGAUAGGUAGGUAUAUAAAUGGAUGGAUGGGUGAUGGAUGGGUAAAUGAAUGGAUAGGUAUGUGAAUGAAUGGAUGAUGGAUGAAUGGAUGGGUAGGUGGGUAGAUAGGUAUAUGAAUGAAUGGAUGAAUGGAUGGGUGAAUGGAUGGAUAGGUAUGUGAAUAAAUGGAUGGACUCUUGCGGUCGCACUAGUGUGGAAUUCUCGGGUGUCAAGG
B11: ENSMUSG00000061578.1432|Ksr2 (ssRNA)
RNA: GGGAGUUCUACAGUCCGACGAUCGCUUCGAUAUCCGCAUGCUAGUCUCUCUCACUCAUUGCCAACAUGUUGCUGGGAAAGAAUAUUUGAUUUAGAUGCCAAUCAGGAAGGCAAGUAGGAUGGAUGGAUGAGUGAGUGGAUAGGUAGGUAUAUAAAUGGAUGGAUGGGUGAUGGAUGGGUAAAUGAAUGGAUAGGUAUGUGAAUGAAUGGAUGAUGGAUGAAUGGAUGGGUAGGUGGGUAGAUAGGUAUAUGAAUGAAUGGAUGAAUGGAUGGGUGAAUGGAUGGAUAGGUAUGUGAAUAAAUGCUCUUGCGGUCGCACUAGUGUGGAAUUCUCGGGUGUCAAGG
B12: ENSMUSG00000061578.1434|Ksr2|139:143;234:238 (ssRNA)
RNA: GGGAGUUCUACAGUCCGACGAUCGCUUCGAUAUCCGCAUGCUACAUUGCCAACAUGUUGCUGGGAAAGAAUAUUUGAUUUAGAUGCCAAUCAGGAAGGCAAGUAGGAUGGAUGGAUGAGUGAGUGGAUAGGUAGGUAUAUAAAUGGAUGGAUGGGUGAUGGAUGGGUAAAUGAAUGGAUAGCAUACUGAAUGAAUGGAUGAUGGAUGAAUGGAUGGGUAGGUGGGUAGAUAGGUAUAUGAAUGAAUGGAUGAAUGGAUGGGUGAAUGGAUGGAUAGCAUACUGAAUAAAUGGAUGGAUGGAUGCUCUUGCGGUCGCACUAGUGUGGAAUUCUCGGGUGUCAAGG
B13: ENSMUSG00000061578.1430|Ksr2|163:167 (ssRNA)
RNA: B9 RNA with G206C, U207A, A208U, U209A, G210C
B14: ENSMUSG00000061578.1432|Ksr2|151:155;246:250 (ssRNA)
RNA: B11 RNA with G194C, U195A, A196U, U197A, G198C, G289C, U290A, A291U, U292A, G293C
B15: ENSMUSG00000061578.1429|Ksr2 (ssRNA)
RNA: GGGAGUUCUACAGUCCGACGAUCGCUUCGAUAUCCGCAUGCUAAGAUCUGUCUUGCUCUCUGUCUCUCUCACUCAUUGCCAACAUGUUGCUGGGAAAGAAUAUUUGAUUUAGAUGCCAAUCAGGAAGGCAAGUAGGAUGGAUGGAUGAGUGAGUGGAUAGGUAGGUAUAUAAAUGGAUGGAUGGGUGAUGGAUGGGUAAAUGAAUGGAUAGGUAUGUGAAUGAAUGGAUGAUGGAUGAAUGGAUGGGUAGGUGGGUAGAUAGGUAUAUGAAUGAAUGGAUGAAUGGAUGGGUGAAUGGAUGGACUCUUGCGGUCGCACUAGUGUGGAAUUCUCGGGUGUCAAGG
B16: ENSMUSG00000061578.1433|Ksr2|145:149;240:244 (ssRNA)
RNA: B10 RNA with G188C, U189A, A190U, U191A, G192C, G283C, U284A, A285U, U286A, G287C

Biological target: TDP-43 (Homo sapiens, UniProt Q13148 1-414)
Sequence (Q13148 whole entry): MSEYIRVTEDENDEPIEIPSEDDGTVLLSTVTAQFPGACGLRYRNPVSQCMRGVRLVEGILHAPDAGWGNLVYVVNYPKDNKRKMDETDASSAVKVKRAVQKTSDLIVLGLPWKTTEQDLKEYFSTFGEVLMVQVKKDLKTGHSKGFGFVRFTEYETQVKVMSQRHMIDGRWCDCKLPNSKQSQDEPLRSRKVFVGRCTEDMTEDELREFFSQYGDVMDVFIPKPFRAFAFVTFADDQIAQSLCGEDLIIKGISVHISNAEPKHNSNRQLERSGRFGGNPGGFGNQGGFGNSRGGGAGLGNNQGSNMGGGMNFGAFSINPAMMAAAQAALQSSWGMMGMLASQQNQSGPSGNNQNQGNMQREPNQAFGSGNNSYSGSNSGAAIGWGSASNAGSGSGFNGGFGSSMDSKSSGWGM
Test: RNA Bind-n-Seq with designed 260-mer pool; 25 mM Tris-HCl, 150 mM KCl, 3 mM MgCl2, BSA (printed 500 mg/mL), 20 units/mL SUPERase IN; pH not stated; 500 nM RNA pool, 1 h, 4 C; TDP-43 5, 50, 500 nM; high values mean tight binding
Conditions: protein: recombinant; tags: SBP (GST cleaved off with PreScission; pGEX-GST-SBP)
Summary of the method: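 Binding (R) is the ratio of each oligo's mapped-read-normalized abundance in the bound fraction to its abundance in the input. To obtain it, SBP-tagged recombinant TDP-43 (5, 50 or 500 nM) on streptavidin beads was incubated with 500 nM of an in vitro-transcribed 260-nt 3′ UTR oligo pool for 1 h at 4 °C in 25 mM Tris-HCl, 150 mM KCl, 3 mM MgCl2, BSA and SUPERase IN. The RNA retained after washing was released with biotin, then reverse transcribed, amplified by PCR and sequenced.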

Q: How did the binding signal turn out when B1 was run?
A: 5.79 R (bound/input frequency ratio)

Q: Which binding signal does the source give for B2 here?
A: 0.449 R (bound/input frequency ratio)

Q: For B3, which binding signal is on record?
A: 2.14 R (bound/input frequency ratio)

Q: Which binding signal does the source give for B4 here?
A: 1.15 R (bound/input frequency ratio)

Q: For B5, which binding signal is on record?
A: 0.368 R (bound/input frequency ratio)

Q: For B6, which binding signal is on record?
A: 1.21 R (bound/input frequency ratio)

Q: With B7 as the binder, how does the binding signal read?
A: 0.376 R (bound/input frequency ratio)

Q: For B8, which binding signal is on record?
A: 7.04 R (bound/input frequency ratio)

Q: How did the binding signal turn out when B9 was run?
A: 6.58 R (bound/input frequency ratio)

Q: B10 was tested. Which binding signal did it give?
A: 6.35 R (bound/input frequency ratio)

Q: How did the binding signal turn out when B11 was run?
A: 6.18 R (bound/input frequency ratio)

Q: For B12, which binding signal is on record?
A: 3.79 R (bound/input frequency ratio)

Q: How did the binding signal turn out when B13 was run?
A: 5.26 R (bound/input frequency ratio)

Q: B14 was tested. Which binding signal did it give?
A: 5.51 R (bound/input frequency ratio)

Q: Which binding signal does the source give for B15 here?
A: 4.48 R (bound/input frequency ratio)

Q: For B16, which binding signal is on record?
A: 7.14 R (bound/input frequency ratio)

Source: PMC12864922, “TDP-43 directly inhibits mRNA accumulation in neurites through modulation of mRNA stability”
